Drawing on PubChem BioAssay AID463173 (ICCB-Longwood Screening Facility, Harvard Medical School, 2010), this text covers survival for 58 compounds.

In all, about 52,000 compounds went through this assay and about 4,300 (8.3%) were called active. Rule as the data show it: active = survival mostly below about 52% (no sharp cut-off); inactive = mostly above about 56%. For the sample, actives were picked, then their nearest neighbours and some compounds at random.

In this experiment the test system is DeltatarO mutant. Briefly: growth inhibition of S. aureus wild type versus tarO mutant, primary screen, teichoic acid synthesis inhibitors, RN4220, OD600 (AID 463173). Conditions: OD600, 18 h, active compounds read low, screened at 18.75 µg/mL (by protocol).
As to `CN1C(=O)C(Cc2ccccc2)NC1=S` (stereo not drawn), the survival is 77% (inactive).

In the case of `CCOC(=O)c1c(NC(=O)c2ccc(S(=O)(=O)N(CC)CC)cc2)sc2c1CCCCC2`, the survival was 72% (inactive). Turning to `CCOC(=O)c1ccc2c(c1)N(Cc1cc(C)ccc1C)C(=O)c1ccccc1S2(=O)=O`, the survival is 85% (inactive). As for `NS(=O)(=O)c1ccc(CCNC(=O)c2nc(SCc3ccccc3F)ncc2Cl)cc1`, the figure is 45% (inactive); as for `Cc1cccc(CSc2nc3c(c(=O)[nH]2)C(c2cccc(O)c2)CC(=O)N3)c1` (stereo not drawn), 110% (inactive). As for `Cn1c(C(=O)NCCc2ccccc2)cc2c(=O)n3ccccc3nc21`, the figure is 48% (active); as for `CC(=O)Nc1ccc(NC(=O)C(Cc2ccccc2)N2Cc3ccccc3C2=O)cc1` (stereo not drawn), 82% (inactive); as for `CCCCC(=O)Nc1cc(-c2nc3ccccc3o2)ccc1OC`, 7% (active).

Regarding `CS(=O)(=O)c1ccccc1-c1nnc(NC(=O)c2ccc3c(c2)OCCO3)o1`, the survival is -4% (active). In the case of `O=C(Nc1nnc(S(=O)(=O)N2CCCCCC2)s1)c1ccccc1Cl` it was 38% (active). As for `CCOc1ccc(NC(=O)c2ccc3c(=O)n4nc(Nc5ccccc5C)sc4nc3c2)cc1`, the figure is 113% (inactive). As for `Cc1ccc(-n2nc(CO)c(C(=O)NCCO)n2)cc1`, the figure is 82% (inactive); as for `CCOc1ccc(NC(=O)CSc2nc3ccsc3c(=O)n2CC)cc1`, 89% (inactive).

Regarding `CCC1CCCCN1C(=O)Cn1c(=O)n(CCCCCC(=O)NCc2ccc(F)cc2)c(=O)c2sccc21` (stereo not drawn), the survival is 170% (inactive).

Regarding `O=C(NCc1ccccc1)c1ccc2oc(=O)n(Cc3ccccc3)c2c1`, the survival is 72% (inactive). In the case of `CC(C)(C)c1nn(-c2ccccc2)c2[nH]c(=O)c(CNc3ccc4c(c3)OCO4)cc12` it was 86% (inactive); in that of `CCOC(=O)C1CCN(C(=O)c2ccc3c(=O)n4nc(Nc5ccccc5)sc4nc3c2)CC1`, 117% (inactive). As for `COc1ccc(C)cc1NC(=O)c1cc2c(=O)n3cccc(C)c3nc2s1`, the figure is 86% (inactive); as for `CC1=C(C(=O)Nc2ccc(C)cc2C)C(c2ccc(O)cc2)n2nc(SCC(=O)c3ccc(C)cc3)nc2N1` (stereo not drawn), 125% (inactive). As for `COc1ccc(CCNC(=O)c2ccc3c(c2)N(Cc2ccccc2C)C(=O)c2ccccc2S3)cc1OC`, the figure is 118% (inactive).

For the compound `O=C(Nc1nncs1)C1c2ccccc2Oc2ccccc21`, the survival was 108% (inactive). As to `Cc1c(NC(=O)c2cccs2)cccc1-c1nc2cc(Cl)ccc2o1`, the survival is 42% (inactive).

On to `Cc1ccc2c(CNCCc3ccc(Cl)cc3)c(C(=O)O)n(Cc3ccc(F)cc3)c2c1`, for which the survival was 8% (active). In the case of `CCOC(=O)c1ccc(NC(=O)CC2C(=O)N(c3cccc(C)c3)C(=O)N2CCOC)cc1` (stereo not drawn) it was 74% (inactive); in that of `CSc1ccc(CNC(=O)c2cc3c(=O)n(Cc4ccco4)ccc3nc2C)cc1`, 94% (inactive). As for `COC(=O)c1ccc(NC(=O)CCS(=O)(=O)c2ccc(Br)s2)cc1`, the figure is 60% (inactive); as for `CCOC(=O)c1cc2c(=O)n3ccccc3nc2n(CC2CCCO2)c1=NC(=O)c1cccc(C)c1` (stereo not drawn), 29% (active). As for `Cc1ccc(C)c(NC(=O)CCc2c(C)nn(-c3ccc(N4CCCC4)nn3)c2C)c1`, the figure is 67% (inactive); as for `C#CCOc1ccc(-c2nnc(Nc3ccc(NC(C)=O)cc3)c3ccccc23)cc1`, 60% (inactive); as for `CCCNC(=O)c1c(O)c2ccccc2n(C)c1=O`, 93% (inactive).

Take `Cn1c(CNc2nc(-c3ccccc3)cs2)nnc1SCC(=O)c1ccccc1`: the survival is 51% (active).

As to `Cc1cccc(C(=O)Nc2nc3c(s2)CCCC3)c1`, the survival is 67% (inactive). Regarding `Cc1ccccc1-c1noc(-c2ccc(NCc3cccnc3)c([N+](=O)[O-])c2)n1`, the survival is 98% (inactive).

For `Cc1cc(C)n2nc(NCc3ccccc3Cl)nc2n1`, the survival was 90% (inactive). Take `N#Cc1cc2c(nc1SCC(=O)N1CCOCC1)CCC2`: the survival was 97% (inactive). In the case of `CCc1ccccc1N(CC)C(=O)C1CCN(c2ncnc3c2nc2n3CCCCC2)CC1` it was 83% (inactive); in that of `COc1ccc(NC(c2ccc(F)cc2)c2nnc(-c3ccccc3Cl)o2)cc1Cl` (stereo not drawn), 78% (inactive). As for `Cc1ccc(NC(=O)[C@H](Cc2ccccc2)N2Cc3ccccc3C2=O)cc1F`, the figure is 84% (inactive). In the case of `CCc1ccc(CNC(=O)c2cc3c(=O)oc4ccc(C)cc4c3s2)cc1` it was 82% (inactive).

In the case of `COc1cc(C)c(Cl)cc1S(=O)(=O)NCCc1c(C)[nH]c2ccccc12`, the survival was 37% (active).

In the case of `CCCn1c2ccccc2c2cnn(CC(=O)NCCCN(Cc3ccccc3)C(C)C)c(=O)c21`, the survival was 88% (inactive). In the case of `COc1ccc(CN(C)c2ccc(-c3nc(-c4ccc(OC)c(OC)c4)no3)cc2[N+](=O)[O-])cc1` it was 62% (inactive). Consider `CC(C)c1nc2ccccc2c(=O)[nH]1`, for which the survival was 91% (inactive). Turning to `COc1cccc(CNC(=O)c2ccc(-c3nc(CS(=O)(=O)c4ccccc4)c(C)o3)cc2)c1`, the survival is 72% (inactive). In the case of `Cc1cccc2c1-c1sc(C(=O)NCCCN3CCN(c4ccccc4F)CC3)cc1CO2` it was 63% (inactive); in that of `Cc1cc(S(=O)(=O)n2ccnc2C(C)C)cc([N+](=O)[O-])c1C`, 57% (inactive). In the case of `CCOc1ccc2nc(SCC(=O)N(C)C3CCCCC3)c(C#N)cc2c1` it was 89% (inactive); in that of `CCOC(=O)c1cnc2c(C)c(C)ccc2c1NCCCCCO`, 84% (inactive); in that of `Cc1ccccc1C1CC(=O)Nc2ccc3ccccc3c21` (stereo not drawn), 93% (inactive). Turning to `COc1ccc(NC(=O)C(C)n2nc(-c3cc(C)ccc3C)c3c(c2=O)CCCC3)cc1` (stereo not drawn), the survival was 38% (active).

`CCn1cc(C(=O)N2CCN(c3ccc(C(C)=O)cc3)CC2)c2cc(OC)c(OC)cc2c1=O`: the survival was 164% (inactive). In the case of `COc1ccc(-c2coc3c2c(C)cc2oc(=O)c(CC(=O)O)c(C)c23)cc1` it was 42% (active); in that of `Cc1ccc(NC(=O)c2sc3ccccc3c2Cl)cc1`, 66% (inactive); in that of `O=C1CN(C(=O)COc2ccc(Cl)cc2Cl)C(c2ccc(F)cc2)c2cc(F)ccc2N1` (stereo not drawn), 47% (active). As for `CC(C)Cn1c(-c2ccc(S(=O)(=O)N3CCOCC3)cc2)csc1=Nc1cc(Cl)ccc1Cl`, the figure is 82% (inactive); as for `CCOc1ccc(NC(=O)c2ccc3c(c2)CCN3S(=O)(=O)CC)cc1`, 48% (inactive); as for `CCN(c1ccccc1)S(=O)(=O)c1ccc(NC(=O)c2nc(SC(C)C)ncc2Cl)cc1`, 44% (active). In the case of `COc1ccc(NC(=O)c2sc3nc(C)c(C(=O)Nc4ccc(C)cc4C)c(-c4sccc4C)c3c2N)cc1` it was 91% (inactive).
